According to PubChem BioAssay (Tox21):
Values joined by “and” are separate entries in the source; they are usually repeats but may differ in a detail not shown here. Equal values may be shown once. Records with an inconclusive call do not appear. A structure can be active in one record and inactive in another. Active and inactive are the calls of the source. Unless noted, calls follow the shape of the dose curve; as a rule, active = well fitted curve in the direction sought with a large enough effect in the repeat runs; inconclusive = weak or mixed curves; inactive = no such curve, though single readings can be large; an effect the other way counts as inactive or inconclusive.

Tests used:
[1] = qHTS assay to identify small molecule agonists of the peroxisome proliferator-activated receptor delta (PPARd) signaling pathway - cell viability counter screen (AID 743211); also: nearly all actives have a fitted effect of over 55% in size; also: potency is read from the fitted curve at half-maximal effect
How it was run: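 qHTS cell viability: PPARd-bla HEK293H; 17 h cpd, 37C; CellTiter-Glo, luminescence at 30 min RT.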

[2] = target: Peroxisome proliferator-activated receptor delta (Homo sapiens) (UniProt Q03181); experiment: qHTS assay to identify small molecule agonists of the peroxisome proliferator-activated receptor delta (PPARd) signaling pathway (AID 743212; calls by dose curve)
Peroxisome proliferator-activated receptor delta (Homo sapiens), sequence (Q03181 whole entry, looked up): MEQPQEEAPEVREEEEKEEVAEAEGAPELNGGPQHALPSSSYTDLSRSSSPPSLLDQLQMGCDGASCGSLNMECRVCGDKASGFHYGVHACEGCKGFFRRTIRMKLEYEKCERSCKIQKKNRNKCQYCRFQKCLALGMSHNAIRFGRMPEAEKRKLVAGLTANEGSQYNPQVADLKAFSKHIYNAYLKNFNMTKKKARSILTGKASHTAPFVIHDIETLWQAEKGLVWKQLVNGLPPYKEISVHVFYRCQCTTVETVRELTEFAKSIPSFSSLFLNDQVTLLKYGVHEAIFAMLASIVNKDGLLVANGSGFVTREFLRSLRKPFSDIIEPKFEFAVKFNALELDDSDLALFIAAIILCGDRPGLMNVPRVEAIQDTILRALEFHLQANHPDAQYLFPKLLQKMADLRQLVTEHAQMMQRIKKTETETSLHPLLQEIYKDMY
How it was run: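 Quantitative high-throughput agonist screen in a HEK293H beta-lactamase reporter line under UAS control. Compounds in DMSO, at 37 C. Fluorescence read after 2 h with FRET substrate at room temperature.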

[3] = qHTS assay to identify small molecule antagonists of the peroxisome proliferator-activated receptor delta (PPARd) signaling pathway - cell viability counter screen (AID 743213); also: nearly all actives have a fitted effect of over 50% in size
How it was run: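 Agonist-stimulated (L165041, 300 nM final) HEK293H PPARd UAS-bla cells are exposed to compounds for 17 h at 37 C, and ATP-based luminescence (CellTiter-Glo) from the same wells reports cytotoxicity.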

[4] = target: Peroxisome proliferator-activated receptor delta (Homo sapiens) (UniProt Q03181); experiment: qHTS assay to identify small molecule antagonists of the peroxisome proliferator-activated receptor delta (PPARd) signaling pathway (AID 743215; active = well fitted inhibition curve with a large enough effect in the signal ratio in the repeat runs, not every such curve was filed as active; the % refers to the signal ratio; also: series mostly up to about 62 µM)
How it was run: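 PPARd UAS-bla HEK293H cells were pre-incubated 5 h at 37 C, then given test compounds in DMSO plus agonist L165041 (300 nM final). After 17 h at 37 C, beta-lactamase FRET substrate was added; fluorescence read after 2 h at room temperature.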

[5] = qHTS assay to identify small molecule agonists of the farnesoid-X-receptor (FXR) signaling pathway - cell viability counter screen (AID 743218); also: nearly all actives have a fitted effect of over 45% in size; also: potency is read from the fitted curve at half-maximal effect
How it was run: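 FXR-UAS-bla HEK 293T cells, plated 5 h at 37 C, were exposed to compounds for 16 h at 37 C. CellTiter-Glo was then added to the same wells as the bla readout; luminescence read after 30 min at room temperature.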

[6] = qHTS assay to identify small molecule antagonists of the farnesoid-X-receptor (FXR) signaling pathway - cell viability counter screen (AID 743221; active = well fitted cell-killing curve with a large enough effect in the repeat runs, not every such curve was filed as active; also: nearly all actives have a fitted effect of over 50% in size; also: potency is read from the fitted curve at half-maximal effect)
How it was run: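 After a 5 h settling period, FXR-bla HEK 293T cells receive compound and chenodeoxycholic acid (50 uM final) and incubate 16 h at 37 C; CellTiter-Glo luminescence, read after 30 min at room temperature, reports cell viability.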

[7] = target: Vitamin D3 receptor (Homo sapiens) (UniProt P11473); experiment: qHTS assay to identify small molecule antagonists of the vitamin D receptor (VDR) signaling pathway (AID 743223; active = well fitted inhibition curve with a large enough effect in the signal ratio in the repeat runs, not every such curve was filed as active; the % refers to the signal ratio)
Vitamin D3 receptor (Homo sapiens), sequence (P11473 whole entry, looked up): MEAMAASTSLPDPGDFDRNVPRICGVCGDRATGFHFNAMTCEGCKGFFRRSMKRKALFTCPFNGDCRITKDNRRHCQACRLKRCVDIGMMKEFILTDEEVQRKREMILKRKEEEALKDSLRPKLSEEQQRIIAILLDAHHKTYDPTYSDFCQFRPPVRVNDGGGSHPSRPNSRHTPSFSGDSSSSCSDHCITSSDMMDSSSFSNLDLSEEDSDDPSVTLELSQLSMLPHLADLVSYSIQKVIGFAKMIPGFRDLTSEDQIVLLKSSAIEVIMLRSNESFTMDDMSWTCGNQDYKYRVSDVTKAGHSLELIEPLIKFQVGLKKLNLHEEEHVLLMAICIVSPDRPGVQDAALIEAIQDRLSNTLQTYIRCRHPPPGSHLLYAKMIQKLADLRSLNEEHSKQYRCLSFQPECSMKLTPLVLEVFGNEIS
How it was run: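 Reporter line VDR-bla; stimulus 1alpha,25-(OH)2 vitamin D3, 3 nM final; compound co-addition, 16 h 37C/5% CO2; LiveBLAzer B/G substrate 2 h RT; fluorescence intensity.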

[8] = target: Vitamin D3 receptor (Homo sapiens) (UniProt P11473); experiment: qHTS assay to identify small molecule agonists of the vitamin D receptor (VDR) signaling pathway (AID 743222; calls by dose curve)
How it was run: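 VDR-bla cells were plated 4 h at 37C/5% CO2, then exposed to compounds in DMSO for 16 h. After LiveBLAzer B/G FRET substrate addition and 2 h at room temperature, beta-lactamase reporter fluorescence was read.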

[9] = target: Bile acid receptor (Homo sapiens) (UniProt Q96RI1); experiment: qHTS assay to identify small molecule antagonists of the farnesoid-X-receptor (FXR) signaling pathway (AID 743217; active = well fitted inhibition curve with a large enough effect in the signal ratio in the repeat runs, not every such curve was filed as active; the % refers to the signal ratio)
Bile acid receptor (Homo sapiens), sequence (Q96RI1 whole entry, looked up): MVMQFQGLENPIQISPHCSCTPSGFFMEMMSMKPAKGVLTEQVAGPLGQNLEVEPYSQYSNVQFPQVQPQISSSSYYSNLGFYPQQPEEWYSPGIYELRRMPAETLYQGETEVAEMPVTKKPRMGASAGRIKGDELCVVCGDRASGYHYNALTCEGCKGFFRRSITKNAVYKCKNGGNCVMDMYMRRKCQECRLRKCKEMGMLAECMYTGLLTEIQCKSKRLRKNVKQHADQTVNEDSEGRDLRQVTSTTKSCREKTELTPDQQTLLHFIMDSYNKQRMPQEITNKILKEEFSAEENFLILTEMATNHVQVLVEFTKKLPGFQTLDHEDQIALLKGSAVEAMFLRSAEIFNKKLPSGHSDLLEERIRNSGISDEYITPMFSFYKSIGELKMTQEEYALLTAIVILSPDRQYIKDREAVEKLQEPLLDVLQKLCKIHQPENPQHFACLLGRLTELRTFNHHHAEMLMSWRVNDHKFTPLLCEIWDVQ
How it was run: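 FXR-UAS-bla HEK 293T cells pre-incubated 5 h at 37 °C, then exposed to compounds with chenodeoxycholic acid (50 uM final) for 16 h at 37 °C. Beta-lactamase reporter read by LiveBLAzer B/G FRET substrate fluorescence after 2 h at room temperature.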

[10] = target: Bile acid receptor (Homo sapiens) (UniProt Q96RI1); experiment: qHTS assay to identify small molecule agonists of the farnesoid-X-receptor (FXR) signaling pathway (AID 743220; active = well fitted activation curve with a large enough effect in the signal ratio in the repeat runs, not every such curve was filed as active; the % refers to the signal ratio)
How it was run: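 Beta-lactamase reporter under UAS control in GeneBLAzer FXR HEK 293T cells (5000/well) measured with LiveBLAzer FRET substrate after 2 h at room temperature. Compound exposure lasted 16 h at 37C.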

Measured: Potency

CN(C)C(=O)Cl
not listed: [8] | [9] | [10]
inactive: all other assays above

CNC(=O)O/N=C(\SC)C(=O)N(C)C
not listed: [9] | [10]
inactive: all other assays above

O=S(=O)(O)OOS(=O)(=O)O
not listed: [9] | [10]
inactive: all other assays above

COc1nc(NC(C)C)nc(NC(C)C)n1
not listed: [8]
inactive: all other assays above

COc1cc(-c2ccc(N)c(OC)c2)ccc1N
not listed: [8] | [9] | [10]
inactive: all other assays above

CC(C)c1cccc(C(C)C)c1O
not listed: [8] | [9] | [10]
inactive: all other assays above

CC(C)(C)C(=O)CCl
not listed: [9] | [10]
inactive: all other assays above

CC(=O)/C=C/c1ccccc1
not listed: [9] | [10]
inactive: all other assays above

Sc1ccccc1
not listed: [9] | [10]
inactive: all other assays above

CCOP(=S)(OCC)Oc1ccc([N+](=O)[O-])cc1
inactive: [1] | [2] | [3] | [4] | [5] | [6]

OCC(O)CCl (stereo unspecified)
not listed: [9] | [10]
inactive: all other assays above

Cc1cc(Cl)ccc1OC(C)C(=O)O (stereo unspecified)
inactive: [1] | [2] | [3] | [4] | [5] | [6]

Nc1ccc([As](=O)(O)O)cc1
inactive: [1] | [2] | [3] | [4] | [5] | [6]

CCOP(=S)(OCC)Oc1cc(C)nc(C(C)C)n1
inactive: [2] | [3] | [4]
inactive and 54.9 µM (active): [1]
inactive and 49 µM (active): [5]
inactive and 43.6 µM (active): [6]

Cc1ccccc1N
inactive: [1] | [2] | [3] | [4] | [5] | [6]

Cl/C=C/Cl
not listed: [8] | [9] | [10]
inactive: all other assays above

Oc1c(Br)cc(Br)cc1Br
inactive: [1] | [2] | [3] | [4] | [5] | [6]

CNc1cnn(-c2cccc(C(F)(F)F)c2)c(=O)c1Cl
not listed: [8]
inactive: all other assays above

CN(C)C(=O)Nc1cccc(C(F)(F)F)c1
not listed: [9] | [10]
inactive: all other assays above

O=C(O)COc1ccccc1
not listed: [9] | [10]
inactive: all other assays above

OC[C@@H](O)[C@H]1O[C@@H]2O[C@H](C(Cl)(Cl)Cl)O[C@@H]2[C@H]1O
inactive: [1] | [2] | [3] | [4] | [5] | [6]

O=C/C=C/c1ccccc1
not listed: [8] | [9] | [10]
inactive: all other assays above

Cc1ccc(N)cc1
inactive: [1] | [3] | [5] | [6]

C=CC(=O)OCC(CC)CCCC (stereo unspecified)
inactive: [1] | [3] | [5] | [6] | [8]

Cc1cccc(N)c1
not listed: [8] | [9] | [10]
inactive: all other assays above

Cc1ccc(N=C=O)cc1N=C=O
inactive: [1] | [3] | [5] | [6] | [7]

COS(=O)(=O)OC
not listed: [8] | [9] | [10]
inactive: all other assays above

O=P1(NCCCl)OCCCN1CCCl (stereo unspecified)
inactive: [1] | [3] | [5] | [6]

O=C(O)Cc1ccccc1
not listed: [2] | [4]
inactive: all other assays above

O=[N+]([O-])c1ccc(Cl)cc1
inactive: [1] | [3] | [5] | [6] | [8] | [7]

CNC(=O)O/N=C/C(C)(C)SC
not listed: [3] | [7] | [8]
inactive: all other assays above

CC12CC1(C)C(=O)N(c1cc(Cl)cc(Cl)c1)C2=O (stereo unspecified)
inactive: [1] | [2] | [3] | [5] | [6] | [7]

NNc1ccccc1
inactive: [1] | [3] | [5] | [6]

CN(C)NC(=O)CCC(=O)O
not listed: [8] | [9] | [10]
inactive: all other assays above

O=C(O)c1cc(Oc2ccc(C(F)(F)F)cc2Cl)ccc1[N+](=O)[O-]
inactive: [1] | [3] | [5] | [6]

CCCCCCCCCCCCCCCCCC(=O)O
inactive: [1] | [3] | [5] | [6]

CN(C)C(=O)C(c1ccccc1)c1ccccc1
inactive: [1] | [2] | [3] | [5] | [6]

ClC(Cl)c1ccccc1
not listed: [8] | [9] | [10]
inactive: all other assays above

Nc1ccc(N)cc1
not listed: [2] | [4] | [8]
inactive: all other assays above

CNC(=O)O/N=C/C(C)(C)S(C)(=O)=O
inactive: [1] | [3] | [5] | [6]

c1ccc2c(c1)CCCC2
not listed: [2] | [4] | [8]
inactive: all other assays above

O=C(O)C(Br)Br
not listed: [2] | [4] | [8]
inactive: all other assays above

C/C=C/c1ccc2c(c1)OCO2
inactive: [1] | [3] | [5] | [6] | [7]

COP(=S)(OC)Oc1ccc(SC)c(C)c1
not listed: [8] | [9] | [10]
inactive: all other assays above

C[C@]12CC[C@H](O)CC1=CC[C@@H]1[C@@H]2CC[C@]2(C)C(=O)CC[C@@H]12
inactive: [1] | [2] | [3] | [5] | [6]

C=C(C)C(=O)OCC(CC)CCCC (stereo unspecified)
inactive: [1] | [3] | [5] | [6] | [7]

COC(C)(C)CCCC(C)C/C=C/C(C)=C/C(=O)OC(C)C (stereo unspecified)
inactive: [1] | [3] | [5] | [6]

C=CC#N
inactive: [1] | [3] | [5] | [6] | [7]

N#Cc1cccc(C#N)c1
not listed: [8] | [9] | [10]
inactive: all other assays above

OCCCCO
not listed: [2] | [4] | [8]
inactive: all other assays above

CNCC(O)c1ccc(O)cc1 (stereo unspecified)
not listed: [4] | [8]
inactive: all other assays above

N#Cc1ccccn1
inactive: [1] | [3] | [5] | [6]

Oc1ccc(Cl)cc1
inactive: [1] | [3] | [5] | [6] | [7]
